Experimental data reported in ChEMBL document CHEMBL2218924, “A broad activity screen in support of a chemogenomic map for kinase signalling research and drug discovery” (Biochem J, 2013).

biological target: Serine/threonine-protein kinase 10 (Homo sapiens) (UniProt O94804); conditions: at 10 µM
Sequence (O94804 whole entry, looked up): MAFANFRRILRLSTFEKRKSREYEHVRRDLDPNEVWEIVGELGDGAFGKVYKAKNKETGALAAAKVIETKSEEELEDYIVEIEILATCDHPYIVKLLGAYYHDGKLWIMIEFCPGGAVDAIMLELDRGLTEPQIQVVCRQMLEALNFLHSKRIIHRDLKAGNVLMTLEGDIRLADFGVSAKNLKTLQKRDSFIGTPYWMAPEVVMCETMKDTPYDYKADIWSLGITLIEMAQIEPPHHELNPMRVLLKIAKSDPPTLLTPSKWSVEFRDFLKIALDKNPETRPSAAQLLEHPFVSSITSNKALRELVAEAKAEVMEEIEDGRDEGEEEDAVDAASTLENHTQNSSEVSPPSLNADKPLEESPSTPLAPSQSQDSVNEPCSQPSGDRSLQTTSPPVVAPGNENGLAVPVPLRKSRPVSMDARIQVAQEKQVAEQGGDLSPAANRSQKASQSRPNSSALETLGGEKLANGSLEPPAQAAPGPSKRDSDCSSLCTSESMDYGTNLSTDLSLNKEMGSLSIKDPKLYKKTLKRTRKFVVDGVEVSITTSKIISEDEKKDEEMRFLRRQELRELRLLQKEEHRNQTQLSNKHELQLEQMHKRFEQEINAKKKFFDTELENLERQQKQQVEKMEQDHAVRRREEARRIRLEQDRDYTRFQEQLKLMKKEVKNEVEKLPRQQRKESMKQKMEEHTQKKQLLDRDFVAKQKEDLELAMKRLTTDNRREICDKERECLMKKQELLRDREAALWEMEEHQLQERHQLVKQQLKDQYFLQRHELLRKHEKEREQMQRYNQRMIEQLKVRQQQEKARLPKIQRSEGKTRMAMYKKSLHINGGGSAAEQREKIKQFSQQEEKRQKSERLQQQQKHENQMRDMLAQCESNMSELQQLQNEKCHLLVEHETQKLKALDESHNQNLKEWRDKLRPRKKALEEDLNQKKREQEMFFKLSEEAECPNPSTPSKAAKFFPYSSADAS

| SMILES | residual activity |
| --- | --- |
| CC(C)n1cnc2/c(=N/c3cccc(Cl)c3)nc(NCCO)[nH]c21 | 47% |
| Oc1ccc(-c2nc(-c3ccc(F)cc3)c(-c3ccncc3)[nH]2)cc1 | 59% |
| CC(=O)O/N=C1\C(=C2\C(=O)Nc3cc(Br)ccc32)Nc2ccccc21 | 46% |
| O=C1NC(=O)c2c1c1c3ccccc3[nH]c1c1[nH]c3cc(Br)ccc3c21 | 95% |
| CNc1cc2c(Nc3cccc(Br)c3)ncnc2cn1 | 10% |
| CO[C@H]1C[C@@H]2CC[C@@H](C)[C@@](O)(O2)C(=O)C(=O)N2CCCC[C@H]2C(=O)O[C@H]([C@H](C)C[C@@H]2CC[C@@H](O)[C@H](OC)C2)CC(=O)[C@H](C)/C=C(\C)[C@@H](O)[C@@H](OC)C(=O)[C@H](C)C[C@H](C)/C=C/C=C/C=C/1C | 90% |
| Cn1cc(/C=C2\C(=O)Nc3ccc(S(N)(=O)=O)cc32)c2ccccc21 | 7% |
| N#Cc1cnc2cnc(NCc3cccnc3)cc2c1Nc1ccc(F)c(Cl)c1 | 93% |
| O=[N+]([O-])c1ccc(-c2nc(-c3ccc(F)cc3)c(-c3ccncc3)[nH]2)cc1 | 108% |
| Oc1ccc(Nc2nc(-c3ccc(Cl)cc3)cs2)cc1 | 107% |
| C[C@@H](N)[C@H]1CC[C@H](C(=O)Nc2ccncc2)CC1 | 59% |
| c1ccc2c(-c3ccncc3)c[nH]c2c1 | 54% |
| Cc1cc(Nc2nc(-c3ccccc3)nc3ccccc23)n[nH]1 | 10% |
| N#CCCc1ccc2c(c1)-c1[nH]c3ccc([N+](=O)[O-])cc3c1CC(=O)N2 | 58% |

biological target: Tyrosine-protein kinase Lck (Homo sapiens) (UniProt P06239); conditions: at 1 µM
Sequence (P06239 2-509 limits assumed): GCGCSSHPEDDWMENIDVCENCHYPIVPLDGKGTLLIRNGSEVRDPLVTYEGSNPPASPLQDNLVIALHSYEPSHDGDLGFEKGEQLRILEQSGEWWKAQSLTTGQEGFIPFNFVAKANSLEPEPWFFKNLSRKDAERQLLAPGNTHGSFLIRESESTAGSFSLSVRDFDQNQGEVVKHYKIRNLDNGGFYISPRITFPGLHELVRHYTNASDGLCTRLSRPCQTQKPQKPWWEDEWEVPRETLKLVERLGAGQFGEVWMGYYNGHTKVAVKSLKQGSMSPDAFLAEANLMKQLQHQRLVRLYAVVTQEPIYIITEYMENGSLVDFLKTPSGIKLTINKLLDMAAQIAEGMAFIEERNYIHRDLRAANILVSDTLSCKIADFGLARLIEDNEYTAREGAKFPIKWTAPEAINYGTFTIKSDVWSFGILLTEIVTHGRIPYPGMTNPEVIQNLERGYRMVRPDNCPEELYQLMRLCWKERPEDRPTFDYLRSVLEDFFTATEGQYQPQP

| SMILES | residual activity |
| --- | --- |
| CCN(CC)CCCCN1c2ccccc2Oc2ccc(Cl)cc21 | 84% |
| O=C1NC(=O)c2cc(Nc3ccc(F)cc3)c(Nc3ccc(F)cc3)cc21 | 103% |
| COc1cccc(-c2cc(=O)c3ccccc3o2)c1N | 85% |
| Cc1cccc(-c2[nH]c(C(C)(C)C)nc2-c2ccc3c(c2)OCO3)n1 | 146% |
| N#C/C(=C(\N)Sc1ccc(N)cc1)c1ccccc1C(F)(F)F | 83% |
| COc1cc2ncnc(Nc3ccc(O)c(Br)c3)c2cc1OC | 27% |
| O=C1Nc2cc(Br)ccc2/C1=C1/Nc2ccccc2/C1=N\O | 2% |
| COc1cc2ncnc(Nc3ccc(NC(=O)c4ccccc4)cc3)c2cc1OC | 70% |
| Nc1cccc(-c2cc3c(Oc4cccc(O)c4)ncnc3[nH]2)c1 | 3% |
| CCC(=O)Nc1ccc2ncnc(Nc3cccc(Br)c3)c2c1 | 79% |
| CCN(CC)C(=O)c1ccc(Nc2nc(OCC3CCCCC3)c3nc[nH]c3n2)cc1 | 10% |
| CN(C)CCCn1cc(C2=C(c3c[nH]c4ccccc34)C(=O)NC2=O)c2ccccc21 | 109% |
| O=C1Nc2ccccc2/C1=C1/Nc2ccccc2/C1=N\OCCC(O)CO (stereo not drawn) | 4% |
| CC[n+]1c(/C=C/N(C)c2ccccc2)n(-c2ccccc2)c2ccc(-c3nc4ccccc4s3)cc21 | 133% |
| CC(C)n1cnc2/c(=N/c3cccc(Cl)c3)nc(NCCO)[nH]c21 | 48% |
| Oc1ccc(-c2nc(-c3ccc(F)cc3)c(-c3ccncc3)[nH]2)cc1 | 61% |
| CC(=O)O/N=C1\C(=C2\C(=O)Nc3cc(Br)ccc32)Nc2ccccc21 | 16% |
| O=C1NC(=O)c2c1c1c3ccccc3[nH]c1c1[nH]c3cc(Br)ccc3c21 | 79% |
| CNc1cc2c(Nc3cccc(Br)c3)ncnc2cn1 | 87% |
| CO[C@H]1C[C@@H]2CC[C@@H](C)[C@@](O)(O2)C(=O)C(=O)N2CCCC[C@H]2C(=O)O[C@H]([C@H](C)C[C@@H]2CC[C@@H](O)[C@H](OC)C2)CC(=O)[C@H](C)/C=C(\C)[C@@H](O)[C@@H](OC)C(=O)[C@H](C)C[C@H](C)/C=C/C=C/C=C/1C | 121% |
| Cn1cc(/C=C2\C(=O)Nc3ccc(S(N)(=O)=O)cc32)c2ccccc21 | 20% |
| CO[C@H]1[C@@H](OC)C[C@H](C)[C@@H](OC)C2=CC(=O)C=C(NC(=O)/C(C)=C/C=C/[C@H](OC)[C@@H](OC(N)=O)/C(C)=C/[C@@H]1C)C2=O | 142% |
| N#Cc1cnc2cnc(NCc3cccnc3)cc2c1Nc1ccc(F)c(Cl)c1 | 68% |
| O=[N+]([O-])c1ccc(-c2nc(-c3ccc(F)cc3)c(-c3ccncc3)[nH]2)cc1 | 71% |
| Oc1ccc(Nc2nc(-c3ccc(Cl)cc3)cs2)cc1 | 93% |
| c1ccc2c(-c3ccncc3)c[nH]c2c1 | 102% |
| Cc1cc(Nc2nc(-c3ccccc3)nc3ccccc23)n[nH]1 | 23% |
| N#CCCc1ccc2c(c1)-c1[nH]c3ccc([N+](=O)[O-])cc3c1CC(=O)N2 | 14% |
| COc1cc2ncnc(Nc3ccc(Oc4ccccc4)cc3)c2cc1OC | 0% |
